These results are taken from PubChem BioAssay (NCATS).

Molecules are shown by their SMILES. Results filed as inconclusive are left out. Active and inactive are the calls of the source. The call rests on the fitted dose curve; in most records, active means well fitted curve in the direction sought with a large enough effect; inconclusive means small, poorly fitted or top-dose-only effect, or another doubt; inactive means no such curve, though single readings can be large; an effect the other way counts as inactive or inconclusive.

A short description of assay [1]: HPAF-II Cancer Cell Toxicity qHTS against the NCATS CANVASS Library (AID 1347346). Further: nearly all actives have a fitted effect of over 55% in size. Further: potency means the concentration at half of the fitted maximal effect. Put shortly:
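Luminescence from CellTiter-Glo, added after 72 h compound exposure and a 15 min room-temperature incubation, served as the viability readout. HPAF-II cells (1000/well) received an 11-point concentration series.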

A short description of assay [2]: U-118MG Cancer Cell Toxicity qHTS against the NCATS CANVASS Library (AID 1347351). Further: potency means the concentration at half of the fitted maximal effect. In a few lines: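 Following a 4 h pre-incubation of 1000 seeded cells, compounds were pinned in an 11-pnt dilution series and left for 72 h; viability then came from CellTiter-Glo.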
A general note: Quantitative high-throughput screening tests each substance at several concentrations.

The nature of assay [3]: A2780 Cisplatin Sensitive Ovarian Cancer Cell Toxicity qHTS against the NCATS CANVASS Library (AID 1347353). Further: nearly all actives have a fitted effect of over 60% in size. Further: potency means the concentration at half of the fitted maximal effect. Put shortly: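 Luminescent ATP content (ATPLite, 10 min at room temperature) served as the read-out after cells had been exposed to compounds for 72 hours at 37 °C. Dosing followed an 11-point concentration series.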
Assay [4] is described as follows: SDT Cancer Cell Toxicity qHTS against the NCATS CANVASS Library (AID 1347365). Further: nearly all actives have a fitted effect of over 60% in size. Further: potency means the concentration at half of the fitted maximal effect. In a few lines:
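qHTS, SDT dog glioma line, 500 cells/well; cpds 11 pts; 72 hr, 37C, 5% CO2; CellTiterGlo ATP luminescence.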

Assay [5] can be described thus: qHTS for ATAD5 Antagonist screened against the NCATS CANVASS Library (AID 1347370). Further: nearly all actives have a fitted effect of over 65% in size. Further: potency means the concentration at half of the fitted maximal effect. In a few lines: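 HEK293T cells with stably integrated ATAD5-luciferase reporter, 2000/well, 5 h attachment; compounds plus 10 µM 5-fluorouridine, 16 h at 37 °C. Luciferase luminescence read, with CellTiter-Fluor viability read first.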
Assay [6] is described as follows: qHTS for Activators of p53 Stress Response Pathway screened against the NCATS CANVASS Library (AID 1347388). Put shortly:
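Beta-lactamase reporter driven by p53 response elements in HCT-116 cells, read as the 460 nm/530 nm emission ratio after CCF4 loading, following 16 h of exposure to an 11-point series. Cell viability was measured in the same wells by CellTiter-Glo luminescence.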

Assay [7] in a line: Secretion counterscreen for inhibitors of the SERCaMP assay screened against the NCATS CANVASS Library (AID 1347390).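 Further: light from luciferase secreted into medium read as a measure of general secretion.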 Further: potency means the concentration at half of the fitted maximal effect. Put shortly: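 SH-SY5Y-GLuc STOP cells; 4 h attach; cpds 0.001 - 77 uM (qHTS, 11 pts), 20 h 37C/5% CO2; coelenterazine in glow buffer; luminescence, 5 s exposure.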
Assay [8] is described as follows: qHTS for activators of Nrf2/ARE signaling pathway screened against the NCATS CANVASS Library (AID 1347391). Further: nearly all actives have a fitted effect of over 60% in size. Put shortly:
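Plate ARE-bla HepG2 cells at 2000/well and let them settle 5 h. Pin-transfer compounds in DMSO, incubate 16 h at 37C. Load CCF4 for 2 h at room temperature and read blue/green fluorescence.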

Assay [9] is described as follows: qHTS for inhibitors of ER calcium dysfunction: SERCaMP assay screened against the NCATS CANVASS Library (AID 1347393). Further: nearly all actives have a fitted effect of over 40% in size. Further: potency means the concentration at half of the fitted maximal effect. Put shortly:
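Thapsigargin-induced ER calcium depletion drives GLuc-SERCaMP secretion from SH-SY5Y cells; compounds given 16 h beforehand were scored by lowered coelenterazine luminescence after 4 h challenge.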

Assay [10] is described as follows: Vero-766 cells viability qHTS against the NCATS CANVASS Library: Counterscreen for Zika virus inhibition assay (AID 1347394). Further: nearly all actives have a fitted effect of over 60% in size. Further: potency means the concentration at half of the fitted maximal effect. Put shortly: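 Vero 766, no virus; 1000 cells/well; o/n attach; cpd 11-pt; 72 h, 37C, 5% CO2; CTG luminescence; cell-free media wells = 100% inhibition.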
Assay [11] can be described thus: qHTS to identify inhibitors of the type 1 interferon - major histocompatibility complex class I in skeletal muscle: primary screen against the NCATS Mechanism Interrogation Plate v5.0 (MIPE) Libary (AID 1347411). Further: nearly all actives have a fitted effect of over 65% in size. Further: potency means the concentration at half of the fitted maximal effect. In a few lines: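 Luminescence from HiBiT-tagged endogenous HLA-B*08:01 served as the MHC class I read-out. CRISPR-engineered C25cl48 human myoblasts received 4.0 ng/ml IFN-beta plus compound for 24 hrs, with an 11-point, 1:3 series topping at 46 uM final.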

On to `C[C@]12CCC3[C@@H](CC[C@@H]4C[C@@H](O)CC[C@]34CO)[C@@]1(O)CC[C@@H]2C1=CC(=O)OC1` (some centres not stated), for which the Potency in assay [1] was 2980 nM (active); in assay [2], 841 nM (active); in assay [3], 2960 nM (active); in assay [4], 1480 nM (active); in assay [5] it was 4170 nM (active); in assay [7] it was 7670 nM (active). Besides, the Potency in [10] was 11700 nM (active). For the same molecule, the Potency result in assay [6], in assay [8] and in [9] was “inactive” in each case.
As to `CO[C@@]12c3c(C)cc(O)c4c(=O)occ(c34)C(=O)[C@@H]1[C@]13COC(=O)c4c(O)cc(C)c(c41)C(=O)[C@H]2[C@@H]3OC(C)=O`, the Potency result in assay [2], in assay [4], in assay [5], in [6] and in assay [10] was “inactive” in each case.
For the molecule `COC1=C(C2=C(OC)C(=O)c3cc4c(c(O)c3C2=O)C(=O)O[C@H](C)C4)C(=O)c2c(cc3c(c2O)C(=O)O[C@H](C)C3)C1=O`, the Potency entry in assay [2], in assay [4], in [5], in [9] and in [10] was “inactive” each time. In addition, the Potency in assay [3] was 5540 nM (active).
For the molecule `CC[C@H]1CN2CCc3c([nH]c4cccc(OC)c34)[C@@H]2C[C@@H]1/C(=C\OC)C(=O)OC`, the Potency entry in assay [1], in assay [5], in assay [6] and in [10] was “inactive” in each case. In addition, the figures for the Potency in assay [2] and in assay [9] were 18800 nM (active) and 13600 nM (active), respectively.
As for `CC[C@]12C=CCN3CC[C@]4(C(=C(C(=O)OC)C1)Nc1ccccc14)[C@@H]32`, the Potency result in assay [1], in assay [2], in assay [3], in [6], in assay [7] and in assay [8] was “inactive” each time. In [10], the Potency entry was “inactive”.
Turning to `C/C=C1/CN2CC[C@]34C(=C(C(=O)OC)[C@H]1C[C@H]23)Nc1ccccc14`, the Potency entry in assay [2], in assay [6], in assay [7] and in [10] was “inactive” each time. For the same molecule, the Potency is 662 nM (active) in [4] and 19300 nM (active) in assay [9].
Regarding `CC(N[C@H]1C[C@@H]1c1ccccc1)c1ccc2c(c1)OCCO2` (some centres not stated), the Potency result in assay [11] is “inactive”.
Still for that read-out and setting: with `CC(=O)O[C@@]12CO[C@@H]1C[C@H](O)[C@@]1(C)C(=O)[C@H](O)C3=C(C)[C@@H](O)C[C@@](O)([C@@H](OC(=O)c4ccccc4)[C@H]21)C3(C)C` the entry was “inactive”.
As for `O=C(CBr)N1CC([N+](=O)[O-])([N+](=O)[O-])C1`, the Potency result in assay [11] is “inactive”.
Take `COC[C@H]1OC(=O)c2coc3c2[C@@]1(C)C1=C(C3=O)[C@@H]2CC[C@H](O)[C@@]2(C)C[C@H]1OC(C)=O`: in assay [11], the Potency result is “inactive”.
On the same count and under the same terms, with `COc1cc(C)[nH]c(=O)c1CNC(=O)c1c(C)n([C@H](C)C2CCN(CC(F)(F)F)CC2)c2ccccc12` the entry was “inactive”; with `CC(C)(NC(=O)O[C@@H]1CN2CCC1CC2)c1csc(-c2ccc(F)cc2)n1`, “inactive”.
For the molecule `COC(=O)[C@@]12OC[C@]34[C@H]([C@@H](O)[C@@H]1O)[C@@]1(C)CC(=O)C(O)=C(C)[C@@H]1C[C@H]3OC(=O)[C@H](OC(=O)/C=C(\C)C(C)C)[C@@H]24`, in assay [11], the Potency was 65.8 nM (active).
`COC12C(COC(N)=O)C3=C(C(=O)C(C)=C(N)C3=O)N1CC1C2N1C` (configuration not stated): the Potency entry in assay [11] is “inactive”.
As for `CC(C)[C@]12O[C@H]1[C@@H]1O[C@@]13[C@@]1(C)CCC4=C(COC4=O)[C@@H]1C[C@@H]1O[C@@]13C2=O`, the Potency in assay [11] is 131 nM (active).
The same measure, in the same setting: with `CN1C(=O)[C@@H](NC(=O)[C@H](CCC(F)(F)F)[C@H](CCC(F)(F)F)C(N)=O)N=C(c2ccccc2)c2ccccc21` the entry was “inactive”; with `CC1(C)CC[C@]2(NC(=O)C(C)(F)F)CC[C@]3(C)[C@H](C(=O)C=C4[C@@]5(C)C=C(C#N)C(=O)C(C)(C)[C@@H]5CC[C@]43C)[C@@H]2C1`, 1310 nM (active); with `CC(C)(O)/C=C\C(=O)[C@](C)(O)[C@H]1[C@H](O)C[C@]2(C)[C@@H]3CC=C4[C@@H](C=C(O)C(=O)C4(C)C)[C@]3(C)C(=O)C[C@@]12C`, 3300 nM (active).
Same read-out and setting: with `COC(=O)[C@]12CCC(C)(C)C[C@H]1[C@H]1C(=O)C=C3[C@@]4(C)C=C(C#N)C(=O)C(C)(C)[C@@H]4CC[C@@]3(C)[C@]1(C)CC2` the figure was 1170 nM (active).
Still for that read-out and setting: the result for `C[C@@]12OC(=O)[C@]1([C@@H](O)[C@@H]1C=CCCC1)NC(=O)[C@@H]2CCCl` reads 29.4 nM (active); that for `C[C@@H](C1CC[C@@]2(O)C3=CC(=O)[C@@H]4C[C@@H](O)[C@@H](O)C[C@]4(C)[C@H]3CC[C@]12C)[C@H](O)CCC(C)(C)O` (some centres not stated), “inactive”.
On to `C=C[C@H]1CN2CCC1C[C@@H]2[C@@H](O)c1ccnc2ccccc12` (some centres not stated), for which the Potency entry in assay [11] is “inactive”.
Same read-out and setting: with `N#CC(O[C@@H]1O[C@H](CO[C@@H]2O[C@H](CO)[C@@H](O)[C@H](O)[C@H]2O)[C@@H](O)[C@H](O)[C@H]1O)c1ccccc1` (some centres not stated) the entry was “inactive”.
